Assay outcomes as filed in PubChem.
In the library only some 0.99% were active in any assay of this set; here they are far more common.
TRPML1 blocker = human mucolipin-1 channel inhibition; Q9GZU1; TRPML1-inducible cells, Ca2+ dye fluorescence, FDSS; active compounds read low; inhibition of EC80 agonist-evoked calcium signal; activity change, negative = inhibition, % (test concentration not listed); 390,000 compounds, 0.02% hits; in the data active = activity change below about -50%; inconclusive = between about -30% and that limit;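 note: stimulus is agonist 54-4 at its EC80 concentration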
Target sequence (Q9GZU1 whole entry, looked up): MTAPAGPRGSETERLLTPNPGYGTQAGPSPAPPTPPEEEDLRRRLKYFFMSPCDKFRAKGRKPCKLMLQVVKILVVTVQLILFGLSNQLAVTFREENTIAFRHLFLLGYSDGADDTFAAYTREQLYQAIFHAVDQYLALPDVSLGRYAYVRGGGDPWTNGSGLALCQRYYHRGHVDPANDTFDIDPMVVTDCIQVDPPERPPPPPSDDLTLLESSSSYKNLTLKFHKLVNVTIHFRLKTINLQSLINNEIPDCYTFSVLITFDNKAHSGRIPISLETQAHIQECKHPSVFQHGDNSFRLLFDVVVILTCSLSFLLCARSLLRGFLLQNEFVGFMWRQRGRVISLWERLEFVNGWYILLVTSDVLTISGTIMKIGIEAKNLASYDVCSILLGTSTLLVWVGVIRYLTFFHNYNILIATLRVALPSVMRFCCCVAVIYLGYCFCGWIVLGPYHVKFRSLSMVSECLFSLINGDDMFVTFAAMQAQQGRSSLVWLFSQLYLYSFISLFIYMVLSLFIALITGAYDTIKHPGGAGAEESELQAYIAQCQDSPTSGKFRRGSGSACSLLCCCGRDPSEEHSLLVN
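TRPML1-DL cells, Tet-induced overnight (~16 h, 37 °C) at 1,500 cells/well, were loaded with Ca8 no-wash dye plus quencher for 45-90 min at room temperature. Compounds were pinned during FDSS kinetic reading; agonist 54-4 at EC80 (4 uM final) then added.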
TRHR enhancer-1 = TRH receptor (human) allosteric enhancement. 360,000 compounds, 0.66% hits. enhancement, % at 2 µM. TRHR cells, fluo-8 calcium fluorescence, EC20 TRH enhancement; in the data active = enhancement above about 30%
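Enhancer read-out: after compound pinning and an initial kinetic agonist-mode read, an EC20 of TRH (10 nM final) was injected and fluo-8 calcium signal (Ex 480/Em 530) followed at 1 s/cycle for 100 cycles in TRHR-expressing cells.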
TRPV1 potentiator = potentiators of human vanilloid receptor 1 (TRPV1) | TRPV1-expressing cells, Fluo-8 calcium influx, capsaicin EC20 potentiation | potentiation, % at 8.33 µM | Q8NER1 | 320,000 compounds, 0.02% hits; in the data active = potentiation above about 80%; inconclusive = between about 30% and that limit
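TRPV1-expressing cells were cultured overnight at 35.5C and loaded with Fluo-8 calcium dye for 40 to 90 min at room temperature. After a 10 s baseline, compound was added and calcium influx was read kinetically for 3 min (ex 480/em 520 nm).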
TRPV1 ag = activates the human vanilloid receptor TRPV1. 320,000 compounds, 0.19% hits. AID 540275. activation, % at 8.33 µM. TRPV1-expressing cells, Fluo-8 calcium influx, agonist mode; in the data active = activation above about 80%; inconclusive = between about 30% and that limit
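TRPV1-expressing cells were cultured overnight at 35.5C and loaded with Fluo-8 calcium dye for 40 to 90 min at room temperature. After a 10 s baseline, compound was added and calcium influx was read kinetically for 3 min (ex 480/em 520 nm).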
TRHR agonist-1 = activates the human TRH receptor; P34981; TRHR cells, calcium flux fluo-8, FDSS agonist mode; activation, % at 2 µM; 360,000 compounds, 0.18% hits; AID 493084; in the data active = activation above about 30%
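In this calcium-flux screen, cells bearing human TRHR are dye-loaded with fluo-8, baselined for 10 cycles, then exposed to library compounds; positive kinetic calcium responses during the agonist phase mark hits, with TRH as control.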
TRPML1 agonist = activates the human TRPML1 channel; TRPML1-expressing cells, Ca2+ dye fluorescence, FDSS; 410,000 compounds, 0.12% hits; Q9GZU1; activation, % (concentration not given with the values); AID 624414; in the data active = activation above about 50%; inconclusive = mostly about 30% to 49%
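TRPML1-DL cells, Tet-induced overnight (~16 h, 37 degrees C), loaded 45-90 min at room temperature with Ca8 no-wash calcium dye plus quencher. FDSS fluorescence: 10 s baseline, compound pin-transfer, 110 s agonist read, then EC80 54-4 (4uM final) and 110 s antagonist read.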
TRHR enhancer-2 = confirmation of human TRH receptor allosteric enhancers; activity change, negative = inhibition, % at 46.1 µM; shares compounds with TRHR enhancer-1; AID 493076; TRH receptor cell assay, enhancer confirmation qHTS; 970 tested, under 10 active;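 note: compound effect scored on response to added TRH at EC20 of 10 nM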
TRHR agonist-2 = confirmation of human TRH receptor agonists; shares compounds with TRHR enhancer-1; TRHR-expressing cells, agonist activation read-out; Potency, µM (titrated, usually from 46.1 µM), usual class: activators; 970 compounds, 8% hits; AID 493078; note: nearly all actives have a fitted effect of over 75% in size
Large screens that a line does not name were inactive (follow-up assays come after a bar, where shown). Unless noted, calls come from the whole dose curve; as a rule, active = well fitted curve in the direction sought with a large enough effect; inconclusive = small, poorly fitted or top-dose-only effect, or another doubt; inactive = no such curve, though single readings can be large; an effect the other way counts as inactive or inconclusive.

COc1cccc(NC(=O)CN2C(=O)NC(C)(CC(C)C)C2=O)c1 (stereo not given)	TRHR enhancer-1 52 | TRHR enhancer-2 inactive | TRHR agonist-2 inactive
COc1ccc(OCCOc2ccc(S(=O)(=O)N3CCCC3)cc2[N+](=O)[O-])cc1	none
COCCOc1cc2ncnc(N3CCC(C(=O)O)CC3)c2cc1OCCOC	TRHR enhancer-1 43 | TRHR enhancer-2 inactive | TRHR agonist-2 inactive
COc1ccccc1NC(C)C(=O)c1c[nH]c2ccccc12 (stereo not given)	none (no result: TRPML1 blocker, TRHR enhancer-1, TRPV1 potentiator, TRPV1 ag, TRHR agonist-1)
C[C@@H](C(=O)N1CCNCC1)n1cc(CCCN=C(N)N)nn1	TRHR enhancer-1 64 | TRHR enhancer-2 inactive | TRHR agonist-2 inactive
Cc1cccc(C(=O)Oc2ccccc2C(=O)N2CCOCC2)c1	TRHR enhancer-1 52 | TRHR enhancer-2 inactive | TRHR agonist-2 inactive
CCN(CC)S(=O)(=O)c1cc(NC(=O)NCCCl)ccc1C	none
O=C(C[n+]1ccccc1Br)c1ccc2c(c1)CCCC2	none (no result: TRPML1 blocker, TRHR enhancer-1, TRPV1 potentiator, TRPV1 ag, TRHR agonist-1)
COc1cccc(NC(=O)CN2C(=O)NC3(CCCCCC3)C2=O)c1	none (no result: TRHR enhancer-1, TRPV1 potentiator, TRPV1 ag, TRHR agonist-1)
CCCCOC(=O)/C(C#N)=C\c1ccc(-c2ccc(Cl)cc2)o1	none (no result: TRPV1 potentiator, TRPV1 ag)
O=C(NCc1cccc(CNC(=O)C(=O)NCC2CCCO2)c1)C(=O)NCC1CCCO1 (stereo not given)	TRHR enhancer-1 42 | TRHR enhancer-2 inactive | TRHR agonist-2 inactive
O=C(C[n+]1cccc2cc(Cl)ccc21)c1ccc2c(c1)CCCC2	none (no result: TRPML1 blocker, TRHR enhancer-1, TRPV1 potentiator, TRPV1 ag, TRHR agonist-1)
CC(C)(C)n1ncc2c(=O)n(Cc3cccc(C(F)(F)F)c3)cnc21	none (no result: TRHR enhancer-1, TRPV1 potentiator, TRPV1 ag, TRHR agonist-1)
Cc1ccc(/C=C/c2nc3ccccc3[nH]2)o1	TRHR enhancer-1 46 | TRHR enhancer-2 inconclusive | TRHR agonist-2 inactive
CN(C)c1c(Cl)cc(/C=C/c2ccnc3ccccc23)cc1Br	none (no result: TRPML1 blocker, TRHR enhancer-1, TRPV1 potentiator, TRPV1 ag, TRHR agonist-1)
CCc1cc(CN2CCOCC2)c(NC(=O)c2ccccc2)s1	TRHR enhancer-1 64 | TRHR enhancer-2 inactive | TRHR agonist-2 inactive
COc1cc(/C=N/N(C)C)ccc1OC(=O)c1ccco1	TRHR enhancer-1 41 | TRHR enhancer-2 inactive | TRHR agonist-2 inactive
COc1ccccc1NC(=O)COn1nnc2ccc(S(=O)(=O)N3CCOCC3)cc21	TRHR enhancer-1 59 | TRHR enhancer-2 inactive | TRHR agonist-2 inactive
COc1ccc(NC(=O)CC2C(=O)N(c3ccc(F)cc3)C(=O)N2CCc2sccc2C)cc1 (stereo not given)	none (no result: TRPV1 potentiator, TRPV1 ag)
CCN(CC)C(=O)c1sc2nc(-c3cccs3)cc(-c3ccc(Cl)cc3)c2c1N	none | TRHR enhancer-2 inactive | TRHR agonist-2 18µM
Cc1ccc(CNC(=O)CSCc2ccccc2)cc1	TRPV1 ag inconclusive
CCCCCC1CC(=O)N(Cc2ccccc2)C(=O)N1 (stereo not given)	TRHR enhancer-1 69 | TRHR enhancer-2 inactive | TRHR agonist-2 inactive
O=C(C1=C(O)C(=O)N(c2nccs2)C1c1ccccc1)c1cc2ccccc2o1 (stereo not given)	TRPV1 ag inconclusive, TRHR agonist-1 57, TRPML1 agonist 92 | TRHR enhancer-2 inconclusive | TRHR agonist-2 4.6µM
O=[N+]([O-])c1cccc2[nH]cnc12	none (no result: TRPML1 blocker, TRHR enhancer-1, TRPV1 potentiator, TRPV1 ag, TRHR agonist-1)
Clc1ccc(Oc2cnns2)cc1Cl	TRHR enhancer-1 44 | TRHR enhancer-2 inactive | TRHR agonist-2 inactive
Cc1ccc(-n2c(C)n[nH]c2=S)cc1C	TRHR enhancer-1 45 | TRHR enhancer-2 inactive | TRHR agonist-2 inactive
Cc1cc(Cl)ccc1OCC(=O)Nc1cccc(-c2nc3ccccc3o2)c1	none (no result: TRPML1 blocker, TRHR enhancer-1, TRPV1 potentiator, TRPV1 ag, TRHR agonist-1)
Cc1c(C(=O)Nc2ccccc2F)cnn1-c1ccccc1	TRPV1 ag inconclusive
COc1ccccc1C(=O)Nc1ccnn1C1CCN(C/C=C/c2ccc(F)cc2)CC1	TRHR enhancer-1 47 | TRHR enhancer-2 inactive | TRHR agonist-2 inactive
Cc1nn(-c2ccccc2)c(N2CCCC2)c1/C=N/NC(=O)c1ccccc1O	TRHR enhancer-1 83 | TRHR enhancer-2 inactive | TRHR agonist-2 inconclusive
